Screening data as filed in PubChem.
Compounds with a hit are over-represented: about 4.6% of the library has one in this group of screens.
HSF1 inhib – HSF1 inhibition | activity change, negative = inhibition, % at 7.5 µM (by protocol) | NIH3T3-HGL HSE-luciferase, MG132-induced, luminescence 8 h; stronger effect = lower value | 300,000 tested, 0.77% active;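 active means more than half of replicate wells show activity change below -50%, luminescence cut by over half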;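 further: luciferase reports HSF-1 transcriptional activity via heat shock element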
HSF-1 act – increases HSF-1 driven luciferase reporter signal; NIH3T3-HGL HSF-1 luciferase reporter, MG132, 8 h; 100% = twice DMSO control signal; activation, % at 9 µM; 300,000 tested, 1.7% active;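 active means mean replicate activation of at least 50% with a set share of replicates each reaching 50%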
FXN GAA850 act – increases GAA850 frataxin promoter reporter activity. HEK293 lucGAA850 FXN promoter luciferase reporter, 24 h; percent of 10 µM SAHA response. activation, % at 6 µM. 360,000 tested, 0.56% active. AID 540364;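 active means activation above the average of all compounds screened plus 3 SD, cutoff fixed separately per campaign, cut at about 7.5% in these data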
AHR activator – activates the human aryl hydrocarbon receptor; AHR-responsive luciferase reporter cells, luminescence; activation, % at 5 µM; 320,000 tested, 2.5% active; AID 2796; in the data active means activation above about 47%
Target sequence (P35869 whole entry, looked up): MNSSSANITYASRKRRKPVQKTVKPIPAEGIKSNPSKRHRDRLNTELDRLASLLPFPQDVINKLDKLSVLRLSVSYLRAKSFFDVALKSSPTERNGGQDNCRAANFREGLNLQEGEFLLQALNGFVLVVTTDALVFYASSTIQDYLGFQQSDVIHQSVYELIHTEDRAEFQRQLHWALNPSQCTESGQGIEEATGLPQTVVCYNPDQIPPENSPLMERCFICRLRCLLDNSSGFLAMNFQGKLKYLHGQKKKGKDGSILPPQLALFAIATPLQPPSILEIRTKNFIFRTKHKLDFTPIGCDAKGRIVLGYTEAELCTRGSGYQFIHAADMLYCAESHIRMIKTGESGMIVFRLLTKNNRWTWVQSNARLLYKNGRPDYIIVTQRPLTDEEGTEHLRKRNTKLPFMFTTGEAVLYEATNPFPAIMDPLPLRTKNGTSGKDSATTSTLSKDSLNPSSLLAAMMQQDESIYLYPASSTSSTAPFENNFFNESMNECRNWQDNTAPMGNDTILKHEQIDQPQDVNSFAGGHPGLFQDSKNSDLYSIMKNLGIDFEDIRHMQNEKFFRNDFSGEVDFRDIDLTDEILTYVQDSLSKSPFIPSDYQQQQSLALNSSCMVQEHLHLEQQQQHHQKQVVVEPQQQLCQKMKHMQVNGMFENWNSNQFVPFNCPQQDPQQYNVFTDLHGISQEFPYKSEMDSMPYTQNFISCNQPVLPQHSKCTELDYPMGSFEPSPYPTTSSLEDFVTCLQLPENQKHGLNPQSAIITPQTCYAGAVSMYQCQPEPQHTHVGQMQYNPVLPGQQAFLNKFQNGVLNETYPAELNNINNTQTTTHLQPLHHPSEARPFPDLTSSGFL
Of the large screens only hits and unclear results are named; the others gave an inactive call.

O=C(COC(=O)C1=COCCO1)Nc1ccc2c(c1)OCO2	HSF1 inhib -63
Cc1ccc(NC(=S)NC2CC3CCC(C2)N3Cc2ccco2)cc1C (stereo unspecified)	HSF1 inhib -83.9
O=C(O)COc1ccccc1/C=N/NC(=O)c1ccc2c(c1)OCCO2	HSF1 inhib -60
COC(=O)c1ccccc1NC(=O)C1CCN(C(=O)c2cc(OC)cc(OC)c2)CC1	none
Cc1csc(SCC(=O)NC2CCC(C)CC2)n1 (stereo unspecified)	none
CCOC(=O)c1c(C)[nH]c(C(=O)OCC(=O)Nc2sccc2C(N)=O)c1C	HSF1 inhib -75, AHR activator 53
CN1CCN(c2ccc(NC(=O)c3ccccc3Br)cc2)CC1	none
Oc1[nH]c2ccccc2c1N=Nc1cccc(Cl)c1	HSF-1 act 69
O=C(CSCc1ccccc1)Nc1ccc(S(=O)(=O)N2CCOCC2)cc1	none
Cc1ccc(C)c(NC(=S)N/N=C/C(C)c2ccccc2)c1 (stereo unspecified)	none
Clc1ccc(CNC2CCN(Cc3ccccc3)CC2)cc1	HSF-1 act 81.5
CCc1c(C(=O)Nc2ccc(OC)cc2)[nH]c(C)c1C(C)=O	none
O=C(NCc1ccc(Cl)cc1)C(=O)NCC1OCCN1S(=O)(=O)c1ccc2c(c1)OCCO2 (stereo unspecified)	none
O=C(Nc1nccs1)c1ncc(Cl)c(Cl)c1Cl	AHR activator 47
CN(c1ccccc1)S(=O)(=O)c1cccc(C(=O)N2CCN(c3ccccn3)CC2)c1	AHR activator 64
O=[N+]([O-])c1ccccc1/C=C/C=N/n1c(-c2ccc(Cl)cc2)n[nH]c1=S	AHR activator 60.5
Cc1cc(Nc2ccccc2)n(-c2ccccc2)n1	none
Cc1ccc(C(=O)Nc2ccc(C)c(S(=O)(=O)N3CCOCC3)c2)c(C)c1	none
Cc1cccc(NC(=S)N(c2ccccc2)C(C)C)c1C	none
CCOc1ccc(S(=O)(=O)N(CC)CC(=O)N2CCCC2)cc1	none
CC(C)(C)N1C(=O)[C@H]2[C@@H](c3ccc(Br)cc3)N3C(=O)N(c4ccccc4)C(=O)[C@@]3(C)[C@H]2C1=O	FXN GAA850 act 12.0
COc1ccc(-c2nc3cc(C)ccn3c2NC(=O)c2ccccc2OC)cc1	AHR activator 53
Cc1cccc(C)c1N1CCN(c2ccc3nnc(C(F)(F)F)n3n2)CC1	HSF-1 act 129.3
CS/C(N)=N/N=C/c1cc(Br)cc(Br)c1O	AHR activator 66
O=C(CCc1c[nH]c2ccccc12)NCCc1ccccc1	none
Cc1cc(C(=O)COC(=O)c2cccc(NS(C)(=O)=O)c2)c(C)n1CC1CCCO1 (stereo unspecified)	none (no result: HSF1 inhib, HSF-1 act)
CC1Cc2ccccc2N1C(=O)CO/N=C/c1ccc(OC(F)F)cc1 (stereo unspecified)	HSF1 inhib -88
CSc1nc(-c2ccco2)nn1C(=O)c1cccs1	none
Cn1c(O)c(/C=C2\C=Nc3ccccc32)sc1=Nc1ccc(C(=O)O)cc1	AHR activator 51.3
Cc1ccc(S(=O)(=O)N2CCN(C(=O)c3cccc(F)c3)CC2)cc1	HSF1 inhib -54
CC(=O)Nc1ccc(NC(=O)c2cccc3c2-c2ccccc2C3=O)cc1	none
COc1cc2c(cc1OC)/C(=C/C(=O)c1ccc([N+](=O)[O-])c(C)c1)NCC2	none (no result: AHR activator)
CC1(C(=O)NCc2ccccc2Br)CCN1Cc1ccccc1OC(F)F (stereo unspecified)	none (no result: HSF1 inhib, HSF-1 act, AHR activator)
Brc1ccc(/C=N/Nc2nncc(-c3ccccc3)n2)o1	none (no result: FXN GAA850 act)
Cn1ncc([N+](=O)[O-])c1C(=O)N/N=C/c1c[nH]c2ccccc12	AHR activator 70
COc1ccc(NC(=O)COc2ccccc2Cc2ccccc2)cc1S(N)(=O)=O	HSF-1 act 81
O=C(Nc1ccc(NC(=O)c2cccs2)cc1)c1ccccc1	none
Cc1ccc(NC(=O)NNC(=O)COc2ccc3ccccc3c2)cc1	none
CC(=O)N(/N=C/c1cccc(C)c1)c1nc(-c2ccc(Br)cc2)cs1	AHR activator 78
COc1ccc(-c2cc(=Nc3ccc(C(=O)O)cc3)c3cc(C)ccc3o2)cc1	HSF-1 act 57.2
CCn1nc(C)cc1C(=O)Sc1ccc(Cl)cc1Cl	HSF-1 act 52
COc1ccc(C2=Nn3c(nnc3-c3ccccn3)SC2)cc1OC	none
CCCCC(=O)NNC(=S)NC(=O)CCC	none
CN1/C(=C\C(=O)c2cccnc2)Sc2ccccc21	none
O=S(=O)(Nc1ncnc2sc3c(c12)CCC3)c1ccc(Cl)s1	AHR activator 48
c1ccc2[nH]c(CN3CCN(c4ncnc5c4oc4ccccc45)CC3)nc2c1	none (no result: HSF1 inhib, HSF-1 act)
CC(=O)Nc1nc2cc([N+](=O)[O-])ccc2s1	none (no result: HSF1 inhib, HSF-1 act)
CCOc1ccc(C(=O)Nc2cccc3cccnc23)cc1	AHR activator 52
CN1C(=O)C2(c3ccccc31)N(C)CC(c1ccccn1)C21SC(=S)N(Cc2ccco2)C1=O (stereo unspecified)	HSF-1 act 85
COc1cccc(CNc2ccc(F)c(Cl)c2)c1O	HSF-1 act 75
COc1cccc(C(=O)/C=C2\NCCc3cc(OC)c(OC)cc32)c1	AHR activator 52.6
O=C(NC1CCCCCC1)c1ccc(Br)o1	none
O=C(Nc1ccc([N+](=O)[O-])cc1)Nc1ccc2c(c1)OCCO2	HSF-1 act 64
O=C(Nc1ccc(Nc2ccccc2)cc1)c1ccc(Cl)cc1	none
Oc1ccc(-c2csc(Nc3cccc4ccccc34)n2)cc1O	AHR activator 52
CCOC(=O)c1c(NC(=O)COC(=O)c2nccnc2N)sc(C(=O)N(C)C)c1C	HSF1 inhib -51
CCn1ncc(C(=O)Nc2cccc(Cl)c2)c1C	HSF-1 act 62, AHR activator 79
Cc1cc(C(=O)c2ccccc2)c(NC(=O)CCl)s1	none
Cc1nn(-c2ccccc2)c(Cl)c1/C=N/NC(=O)c1cccnc1	none
Cc1ccc(NC(=O)c2ccoc2C)cc1C	none
Cc1ccc(Nc2ncc3c(n2)CC(C)CC3=O)c(C)c1 (stereo unspecified)	HSF-1 act 59
COc1ccccc1C(=O)N/C(N)=N/c1nc2ccccc2o1	AHR activator 69
Cc1c(C(=O)NC(=S)NCC(C)C)oc2ccccc12	none
CC(C(=O)NC1CC(C)(C)NC(C)(C)C1)c1ccc([N+](=O)[O-])cc1 (stereo unspecified)	HSF1 inhib -58.7
O=CNc1ccc2c(c1)Cc1cc([N+](=O)[O-])ccc1-2	none (no result: HSF1 inhib, HSF-1 act, AHR activator)
CN1CCN(c2ccc(NC(=O)c3ccc(Br)o3)cc2)CC1	none
CCn1cc(CN(C)C(=O)/C=C/c2ccc([N+](=O)[O-])cc2)c(C)n1	none
Cc1ncc([N+](=O)[O-])n1CC(=O)N/N=C/c1ccc(F)cc1	none
N#Cc1ccccc1NC(=O)CN1C(=O)NC(Cc2c[nH]c3ccccc23)C1=O (stereo unspecified)	AHR activator 78 (no result: HSF1 inhib, HSF-1 act)
CCOC(=O)[C@H]1[C@H]2COc3ccccc3[C@@H]2N2C(=O)c3cc(OC)c(OC)cc3NC(=O)[C@@]12C	none (no result: HSF1 inhib, HSF-1 act)
Cc1ccc(S(=O)(=O)N2CCN(C(=O)C3CCN(C(=O)c4ccc(F)cc4)CC3)CC2)c(C)c1	none
N/C(=N\OC(=O)C1CCCCC1)c1ccc(Cl)cc1	HSF-1 act 84.5
Cc1c(C(=O)Nc2ccccc2N2CCN(C)CC2)oc2ccc(F)cc12	none (no result: HSF1 inhib, HSF-1 act, AHR activator)
